Hit rate of the full screen: of about 340,000 compounds, about 730 (0.21%) were called active.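 The calls were made as follows: active = inhibition above the mean over all tested compounds plus 3 SD (cut at about 21% in these data); inactive = the rest.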 The entries come from a sample that favours actives as a whole.
Each molecule was assayed against Toll-like receptor 9 (Homo sapiens) + Myeloid differentiation primary response protein MyD88 (Homo sapiens) (UniProt Q9NR96+Q99836) (assay: disruptors of TLR9 binding to MyD88 – cell-based, CHO, BLA complementation, fluorescence, primary screen (AID 504734;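 also: 0% = DMSO only wells and 100% = clavulanate BLA inhibitor control wells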)). Details: CHO BLA complementation TLR9-MyD88, CCF4 FRET ratio; at 4.98 µM; hits give high values.
Toll-like receptor 9 (Homo sapiens) + Myeloid differentiation primary response protein MyD88 (Homo sapiens), sequence (Q99836 whole entry, looked up): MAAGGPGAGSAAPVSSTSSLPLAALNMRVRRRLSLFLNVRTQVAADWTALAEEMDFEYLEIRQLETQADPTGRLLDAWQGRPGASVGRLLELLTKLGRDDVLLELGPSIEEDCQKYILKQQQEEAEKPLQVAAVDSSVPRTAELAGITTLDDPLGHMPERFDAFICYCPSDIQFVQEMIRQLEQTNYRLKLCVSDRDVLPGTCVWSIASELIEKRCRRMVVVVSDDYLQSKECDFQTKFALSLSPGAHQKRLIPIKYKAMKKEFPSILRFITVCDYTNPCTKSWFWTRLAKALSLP
Toll-like receptor 9 (Homo sapiens) + Myeloid differentiation primary response protein MyD88 (Homo sapiens), sequence (Q9NR96 whole entry, looked up): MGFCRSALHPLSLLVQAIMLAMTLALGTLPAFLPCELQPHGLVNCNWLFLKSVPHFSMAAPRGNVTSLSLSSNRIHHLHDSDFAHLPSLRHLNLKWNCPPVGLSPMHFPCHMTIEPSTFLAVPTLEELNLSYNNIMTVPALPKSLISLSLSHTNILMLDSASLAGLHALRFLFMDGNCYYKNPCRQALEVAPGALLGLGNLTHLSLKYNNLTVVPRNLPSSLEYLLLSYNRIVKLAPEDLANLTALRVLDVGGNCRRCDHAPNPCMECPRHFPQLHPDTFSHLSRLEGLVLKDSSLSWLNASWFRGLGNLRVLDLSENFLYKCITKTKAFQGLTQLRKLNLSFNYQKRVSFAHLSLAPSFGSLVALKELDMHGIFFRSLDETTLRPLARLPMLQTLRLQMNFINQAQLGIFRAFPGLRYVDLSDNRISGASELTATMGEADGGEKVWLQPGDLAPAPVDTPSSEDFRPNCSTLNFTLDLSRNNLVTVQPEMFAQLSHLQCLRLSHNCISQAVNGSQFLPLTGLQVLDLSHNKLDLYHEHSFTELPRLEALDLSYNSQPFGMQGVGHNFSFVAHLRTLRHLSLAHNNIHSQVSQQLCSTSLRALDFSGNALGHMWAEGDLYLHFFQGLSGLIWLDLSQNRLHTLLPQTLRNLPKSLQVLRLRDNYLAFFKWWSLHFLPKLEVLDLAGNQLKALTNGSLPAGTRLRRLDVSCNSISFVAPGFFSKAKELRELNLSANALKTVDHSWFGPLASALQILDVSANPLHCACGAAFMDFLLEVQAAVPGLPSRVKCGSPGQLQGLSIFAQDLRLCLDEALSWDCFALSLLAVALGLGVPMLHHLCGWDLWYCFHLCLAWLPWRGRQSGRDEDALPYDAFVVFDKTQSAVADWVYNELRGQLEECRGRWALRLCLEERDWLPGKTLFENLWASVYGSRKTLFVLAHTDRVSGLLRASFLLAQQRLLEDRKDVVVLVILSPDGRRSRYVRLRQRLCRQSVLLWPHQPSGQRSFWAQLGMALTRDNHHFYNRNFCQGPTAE
In the case of `COc1ccc([C@H]2C[C@@H](n3cc(COC(=O)c4ccccc4)nn3)[C@H](O)CN2C(=O)c2cccs2)cc1`, the inhibition was -6.05% (inactive).
`O=C(COC(=O)/C=C/c1cccs1)NC1CCCCC1` was tested, and the inhibition was 2.5% (inactive).
`C#Cc1cc(N2CCN(C(=O)c3ccoc3)CC2)n2nc(-c3cccc(Cl)c3)cc2n1` was tested, and the inhibition was 5.91% (inactive).
`COC(=O)N(C)C[C@@H]1OCc2cnnn2CCCC(=O)N([C@@H](C)CO)C[C@@H]1C` was tested, and the inhibition was -7.29% (inactive).
`O=C(Nc1ccc(F)cc1)c1ccc(S(=O)(=O)NCc2cccnc2)cc1` was tested, and the inhibition was -9.53% (inactive).
In the case of `Nc1c(C(=O)c2cccs2)sc2nsc(SCCN3CCCCC3)c12`, the inhibition was 31.4% (active).
In the case of `COc1ccc(S(=O)(=O)N2CCN(CC(=O)N3CCNC3=O)CC2)cc1OC`, the inhibition was 7.47% (inactive).
With `COc1ccc(OC)c(N=Cc2c(O)[nH]c3ccccc23)c1` the inhibition was 41.1% (active).
For `COc1ccc(-c2nc3cnccn3c2NC2CCCCC2)cc1-c1cccc(Cl)c1`, the inhibition was 40.9% (active).
For `C[C@H]1CN([C@@H](C)CO)C(=O)CCCn2cc(nn2)CO[C@@H]1CN(C)S(=O)(=O)c1cccc(C#N)c1`, the inhibition was -7.52% (inactive).
In the case of `COc1cc(C(=O)N2CCN(C)CC2)cc(OC)c1OC`, the inhibition was 8.16% (inactive).
`CCOc1cccc(=O)c2c(C)n(CC3CCCO3)c(C)c12` (stereo unspecified) was tested, and the inhibition was 1.31% (inactive).
In the case of `CCN1CCN(CCNC(=O)c2ccc3c(c2)NC(=O)/C(=C\c2cccc(Cl)c2)S3)CC1`, the inhibition was 13.2% (inactive).
For `COC(=O)Cc1cc(=O)oc2c(C)c(O)ccc12`, the inhibition was 21.6% (active).
In the case of `O=S(=O)(c1cccc(C(F)(F)F)c1)N1c2ccccc2-n2cccc2C1c1cccnc1` (stereo unspecified), the inhibition was 2.97% (inactive).
For `C=CCN1CCN(c2ccncc2S(=O)(=O)N2CCN(C)CC2)CC1`, the inhibition was 9.55% (inactive).
`C[C@@H]1CN([C@@H](C)CO)C(=O)CCCn2nncc2CO[C@H]1CN(C)Cc1ccc(C(F)(F)F)cc1` was tested, and the inhibition was -8.49% (inactive).
In the case of `N#CCCN(C(=O)Nc1ccc(Cl)c(Cl)c1)C1CCCCC1`, the inhibition was 8.97% (inactive).
In the case of `Cc1ccc(S(=O)(=O)N2CCCCC2)cc1NC(=O)CCNC(=O)c1ccccc1Cl`, the inhibition was -7.91% (inactive).
`Fc1ccc(N2N=C(c3cccs3)CC2c2ccco2)c(F)c1` (stereo unspecified) was tested, and the inhibition was 1.6% (inactive).
In the case of `COc1cccc(C(=O)OCc2cc(=O)oc3c(C)c(C)ccc23)c1OC`, the inhibition was -5.33% (inactive).
In the case of `Cc1cc2c3ccccc3[nH]c(=O)n2n1`, the inhibition was 1.06% (inactive).
With `C[C@H](CO)N1C[C@H](C)[C@H](CN(C)C(=O)c2ccncc2)OCc2ccccc2-c2c(n(C)c3ccccc23)C1=O` the inhibition was 7.41% (inactive).
For `CN1OC[C@@H]2CN[C@H](c3ccc(-c4ccccc4)cc3)C[C@@H]21`, the inhibition was 8.78% (inactive).
`Nc1cccc(-c2cc(-c3ccccc3)nc(-c3cccc(N)c3)n2)c1` was tested, and the inhibition was 4.91% (inactive).
For `CCN(CC)C(=O)C(C)N1c2cccc3cccc(c23)S1(=O)=O` (stereo unspecified), the inhibition was 4.23% (inactive).
With `CNC(=O)C1CN(C(=O)c2cccc(S(=O)(=O)N3CCc4ccccc43)c2)c2ccccc2O1` (stereo unspecified) the inhibition was 2.33% (inactive).
`CCOC(=O)c1c(NC(=S)SC)sc(C(=O)N2CCc3ccccc3C2)c1C` was tested, and the inhibition was -0.74% (inactive).
For `CN1CN(C)c2ccc([N+](=O)[O-])c3cccc1c23`, the inhibition was -8.31% (inactive).
With `CS(=O)(=O)c1sc2nc(-c3ccccc3)cc(-c3ccccc3)c2c1N` the inhibition was 21.5% (active).
With `S=C(Nc1ccccc1)Nc1ccc2ccccc2c1` the inhibition was -11.2% (inactive).
With `Clc1ccc2c(c1)C1=C(C(c3ccncc3)O2)C(c2ccc(Br)cc2)n2ncnc2N1` (stereo unspecified) the inhibition was -8.31% (inactive).
With `Cn1cnnc1SCc1nnc(-c2ccccc2Br)o1` the inhibition was -5.92% (inactive).
For `NS(=O)(=O)c1ccc(NC(=O)COC(=O)c2ccco2)cc1`, the inhibition was -0.62% (inactive).
For `CCOc1ccc(/C=C(/C#N)c2nnc(N3CCOCC3)n2-c2ccccc2)cc1OC`, the inhibition was 3.43% (inactive).
For `C[C@H]1CN([C@@H](C)CO)C(=O)CCCn2nncc2CO[C@@H]1CN(C)Cc1ccc(Oc2ccccc2)cc1`, the inhibition was 0.54% (inactive).

From PubChem BioAssay AID504734 (The Scripps Research Institute Molecular Screening Center, 2011)
